Screens deposited in PubChem by National Center for Advancing Translational Sciences (NCATS).
In the library only some 21% were active in any assay of this set; here they are far more common.
DRD3 agonist = agonists of human D3 dopamine receptor; D3R DiscoveRx beta-arrestin cells, luminescence, 90 min; max activation, %; P35462; 410,000 compounds, 0.58% hits; in the data active = max activation above about 30%; also: 0% is about no effect
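Agonist-mode cell screen: cells plated at 1500/well and incubated overnight at 37 °C, then exposed to library compounds for 90 min at 37 °C. Detection reagent was added for 30–60 min at room temperature, and luminescence was read.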
DRD3 antagonist = antagonists of human D3 dopamine receptor. P35462. D3R cells, DiscoveRx beta-arrestin luminescence, antagonist mode; stronger effect = lower value. max response, negative = inhibition, %. 360,000 compounds, 2.5% hits. AID 652054; in the data active = max response below about -50%; inconclusive = no clear call, values can overlap the other calls; also: % is scaled to controls: 0 for no effect and ±100 for the full control effect
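Cells expressing the human receptor were seeded at 1500 cells/well, incubated overnight at 37 degrees C in 5% CO2, then exposed to library compounds with dopamine controls for 90 minutes at 37 degrees C before luminescent detection.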
IL1B secr inh = blocks inflammasome-driven IL-1 beta release | THP-1 LPS/ATP IL-1B secretion, AlphaLISA, 16 h; stronger effect = lower value | activity change, % at 57.5 µM | 360,000 compounds, 4.7% hits | AID 743279; in the data active = activity change below about -50%; inconclusive = mostly about -30% to -49%; also: % is scaled to controls: 0 for no effect and ±100 for the full control effect
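Secreted IL-1B measured by AlphaLISA bead assay after 16 h compound exposure of THP-1 cells; compounds (final up to 57.5 uM) added 1 h before LPS (250 ng/mL) and ATP (1.25 mM) stimulation; lower signal means less secretion.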
TDP1 cell noCPT = qHTS for Inhibitors of human tyrosyl-DNA phosphodiesterase 1 (TDP1): qHTS in cells in absence of CPT; DT40 Tdp1-/- hTDP1 cells, no CPT, ATP luminescence, 48 h; Potency, µM (series often up to 46.2 µM), without a hit: at the top dose activity change, negative = growth inhibition, usual class: inhibitors; 420,000 compounds, 15% hits; AID 686978, 2013; also: potency is read from the fitted curve at half-maximal effect; % is scaled to controls: 0 for no effect and ±100 for the full control effect; nearly all actives have a fitted effect of over 55% in size
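Chicken DT40 Tdp1-/- cells complemented with human TDP1, screened without camptothecin (DMSO vehicle only), 400 cells/well. Compounds pin-transferred, cells incubated at 37 °C for at least 48 hr. Growth read as ATP-dependent luminescence (CellTiter-Glo, 30 min at RT).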
DT40 TDP1 CPT = DT40-hTDP1 cell growth loss with CPT; chicken DT40 Tdp1-/-;hTDP1 cells + 20 nM CPT, ATP luminescence, 48 h; Potency, µM (top dose mostly 46.2 µM), for inactives: top-dose activity change, negative = growth inhibition, hits mostly inhibitors; 420,000 compounds, 12% hits; also: potency is read from the fitted curve at half-maximal effect; % is scaled to controls: 0 for no effect and ±100 for the full control effect; nearly all actives have a fitted effect of over 55% in size
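Chicken DT40 Tdp1-/- cells stably complemented with human TDP1 were seeded at 400 cells/well in medium containing 20 nM camptothecin, exposed to pin-transferred compounds, and grown at 37 °C for at least 48 hr. Viability was read as ATP luminescence.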
ClpP mod = qHTS Assay for Activators of ClpP. 340,000 compounds, 1.9% hits. Potency, µM (series often up to 57.5 µM), for the others: at the highest dose activity change, negative = active. ATP-dependent Clp protease proteolytic subunit (Bacillus subtilis (strain 168)), P80244. purified B. subtilis ClpP, FRET peptide cleavage, 20 min; active = well fitted falling curve with a large enough effect; inconclusive = small, poorly fitted or top-dose-only effect; inactive = no such curve, though single readings can be large or run the other way; also: potency is read from the fitted curve at half-maximal effect; the source files actives as falling curves though it sought activators and does not explain the sign; nearly all actives have a fitted effect of over 65% in size
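Buffer: 100 mM Tris/HCl pH8, 100 mM KCl, 0.05% low protease BSA, 2.5% glycerol, 0.01% Tween-20. ClpP 10 microg/mL final; 20 min RT; delta FRET normalized to ADEP and DMSO controls.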
Active calls of the source: *; ? = inconclusive; nt = no result given; ! = a repeat was not active; [ ] = another dose, or the depositor's remark. Unless noted, calls follow the shape of the dose curve; as a rule, active = well fitted inhibition curve with a large enough effect; inconclusive = small, poorly fitted or top-dose-only effect; inactive = flat fitted curve, though single readings scatter.

SMILES	DRD3 agonist	DRD3 antagonist	IL1B secr inh	TDP1 cell noCPT	DT40 TDP1 CPT	ClpP mod
Cc1ccc(C)c(N2CCN(C(=O)C3CCCN(S(=O)(=O)c4ccc5c(c4)oc(=O)n5C)C3)CC2)c1 (stereo unspecified)	6	nt	nt	12µM*	16µM*	-2%
COc1cc(OC)c(NC(=O)N2CCc3c([nH]c4ccccc34)C2c2ccccc2F)cc1Cl (stereo unspecified)	-8	nt	nt	23µM*	18µM*	0%
O=C(/C=C/C(Cl)(Cl)Cl)Nc1ccc(Cl)cc1	-3	7	-104*	5.2µM*	4.6µM*	1%
CCCCN(C(=O)c1ccccc1OCc1ccc(F)cc1)c1c(N)n(CCC)c(=O)[nH]c1=O	-1	-1	6	?	18µM*	-1%
CCc1ccccc1N(C)C(=O)c1cc2c(Cl)nc3ccc(C)cc3c2s1	4	nt	nt	18µM*	?	0%
Cc1nc(C(=O)Nc2cc(Cl)ccc2Cl)nn1-c1cc(OC(C)C)c(Cl)cc1Cl	5	6	12	12µM*	16µM*	-5%
Cc1ccc(NC(=O)c2cc3c(s2)CCCC3)cc1	-34	-11	-53*	-30%	?	nt
CCNc1nc(NCC)nc(N/N=C/c2ccccc2)n1	-15	?	7	0%	3%	-1%
Cc1ccc(NC(=S)Nc2ccc(F)cc2)c(C)c1	-1	4	-59*	-24%	-11%	nt
CC1CCCCN1C(=O)COC(=O)C1CCN(S(=O)(=O)c2ccc3c(c2)OCCO3)CC1 (stereo unspecified)	-13	-21	10	-2%	-20%	-1%
CC(C)c1ccc(NC(=O)Nc2nc(C(N)C(C)C)cs2)cc1 (stereo unspecified)	43*	-54*	-63*	16µM*	15µM*	3%
Cc1cc(C)cc(Cn2cc(CN3CC(N4CCN(Cc5ccccc5F)CC4)CS3(=O)=O)nn2)c1 (stereo unspecified)	4	6	14	?	?	-1%
COc1ccc(NS(=O)(=O)c2ccc(NC(=O)c3ccccn3)cc2)cc1	4	-14	4	?	?	-1%
NC(=O)C1(NC2CCCCC2)CCN(Cc2ccccc2)CC1	-21	?	-28	-11%	-7%	nt
CCOC(=O)C1CCCN(C(=O)c2cc(S(=O)(=O)N3CCCCC3)ccc2Cl)C1 (stereo unspecified)	-5	-4	-14	21µM*	21µM*	-2%
COC(=O)C(CCSC)NC(=O)c1c(C)oc2ncn(CC(C)C)c(=O)c12 (stereo unspecified)	2	nt	nt	13µM*	-26%	4%
Cc1ccccc1NC(=O)CCN1CCN(C)CC1	-1	-24	4	2%	1%	0%
CCn1c(Oc2cccc(Br)c2)nc2c1c(=O)n(C)c(=O)n2C	1	7	4	-23%	0%	-2%
O=C1/C(=C\c2ccncc2)CCc2ccccc21	0	-23	-98*	15µM*	13µM*	-1%
CC1CCN(CC(C)OC(=O)c2ccc3c(c2)OCCO3)CC1 (stereo unspecified)	-14	-75*	18	?	7%	-4%
CC1CCN(c2ccc(-c3cccc(NS(=O)(=O)c4ccc(Cl)s4)c3)nn2)CC1	-3	nt	nt	0%	8%	-7%
CCO[C@@H]1OC(C(=O)N2CCN(Cc3ccccc3)CC2)=C[C@H](c2ccc(C(F)(F)F)cc2)[C@H]1CCCO	-8	-23	-88*	?	?	0%
CCOC(=O)C1(Cc2cccc(OC)c2)CCN(Cc2cccc3c2OCO3)CC1	-24	-10	-1	18µM*	?	nt
O=C(CCN1C(=O)C2C3CCC(C3)C2C1=O)Nc1cccc(Cl)c1 (stereo unspecified)	1	-6	2	0%	-3%	-3%
CCOc1ccc2[nH]c(=O)c(C(c3nnnn3C3CCCCC3)N3CCN(C)CC3)cc2c1 (stereo unspecified)	-2	2	-8	-15%	?	25µM*
SMILES	DRD3 agonist	DRD3 antagonist	IL1B secr inh	TDP1 cell noCPT	DT40 TDP1 CPT	ClpP mod
CCOC(=O)c1c(NC(=S)Nc2ccc(Cl)cc2)sc2c1CCN(C)C2	-24	-11	-15	?	16µM*	8%
O=C(CSc1nc2ccc([N+](=O)[O-])cc2[nH]1)NC1CCCCCC1	-6	11	-84*	?	-15%	-2%
COc1ccc(C(=O)Nc2cc(C)on2)c(OC)c1	13	1	-15	11%	0%	-3%
CN1CC[C@@]2(CCCN(S(=O)(=O)c3ccccc3)C2)C1	nt	nt	nt	-17%	0%	nt
CCOc1ccc(OCC)c(S(=O)(=O)N2CCCCC2C)c1 (stereo unspecified)	-3	-22	7	?	23µM*	-2%
COc1ccc2cc3cc(C(=O)NCc4ccco4)oc3nc2c1	-2	-19	-13	?	?	96%
O=C(Nc1ccc(N2CCOCC2)c(Cl)c1)c1cccnc1Cl	0	6	-6	-26%	8%	0%
CN(C)c1ccc(C2(c3ccc(N(C)C)cc3)OC(=O)c3cc(N)ccc32)cc1	-8	0	-10	?	-16%	nt
CCCc1nn2c(=O)cc(COc3ccc(/C=C(\C#N)C(=O)Nc4ccccc4)cc3)nc2s1	-8	nt	nt	-17%	-5%	-3%
CCCCNS(=O)(=O)c1ccc(S(=O)(=O)NCc2ccncc2)cc1	5	7	?	7.3µM*	4.1µM*	-1%
CCOC(=O)c1c(NC(NC(C)=O)C(Cl)(Cl)Cl)sc2c1CCCC2 (stereo unspecified)	-5	-5	14	?	16µM*	2%
COc1ccc(C(=O)Nc2nc3ccccc3s2)cc1OC	-10	9	-88*	-10%	2%	nt
CCn1c(SCC(=O)NC2CCCCC2)nc2c(c1=O)SCC2	-6	4	0	-11%	-8%	-2%
NC(=O)/C=C/C(=O)Nc1ccc(Cl)cc1	1	-3	-78*	8.2µM*	3.3µM*	nt
COc1ccc(N2CCN(C(=O)c3ccccc3Br)CC2)c([N+](=O)[O-])c1	-2	-25	-61*	15µM*	?	nt
Cc1cccc(Cn2cc(C(=O)c3ccccc3)c(=O)c3cc4c(cc32)OCO4)c1	6	nt	nt	?	?	0%
Cc1ccccc1NS(=O)(=O)c1nnc(NC(=O)CC(C)C)s1	-3	-27	18	0%	5%	0%
